Measured values taken from ChEMBL document CHEMBL3988442, “University of Dundee, Small-Polar-MMV Screening Library” (2021).

Legend:
[1] = target: T1, Aspartate--tRNA(Asp/Asn) ligase (Mycobacterium tuberculosis (strain ATCC 25618 / H37Rv)) (UniProt P9WFW3); assay: Assay for Asp RNA synthetase-1 from Mycobacterium tuberculosis; type: functional; parameters: scale not given: direction of the effect not stated beside the values; settings: 30 µM; further: in the data most compounds retested in dose-response had high values
T1 sequence (whole entry): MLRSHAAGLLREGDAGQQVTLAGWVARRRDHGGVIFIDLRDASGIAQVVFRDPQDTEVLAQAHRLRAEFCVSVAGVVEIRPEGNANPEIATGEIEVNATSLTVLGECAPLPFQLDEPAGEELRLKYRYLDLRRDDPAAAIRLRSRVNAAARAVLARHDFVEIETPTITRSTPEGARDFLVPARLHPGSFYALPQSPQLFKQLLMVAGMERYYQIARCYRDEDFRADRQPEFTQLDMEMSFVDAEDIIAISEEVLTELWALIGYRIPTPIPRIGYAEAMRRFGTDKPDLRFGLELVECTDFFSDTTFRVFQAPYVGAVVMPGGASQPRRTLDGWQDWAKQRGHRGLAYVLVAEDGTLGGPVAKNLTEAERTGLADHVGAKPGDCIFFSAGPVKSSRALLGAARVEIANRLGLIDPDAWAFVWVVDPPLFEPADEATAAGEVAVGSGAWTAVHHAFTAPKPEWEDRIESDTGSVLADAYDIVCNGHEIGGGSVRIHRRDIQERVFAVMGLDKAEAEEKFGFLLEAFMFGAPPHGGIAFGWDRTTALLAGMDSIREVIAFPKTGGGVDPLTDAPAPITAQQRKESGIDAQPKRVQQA

[2] = target: Shiga toxin 2 (Escherichia coli O157:H7) (UniProt P09385+P09386); assay: E. coli 0.157:H7 Shiga Toxin SOP - stx2 screening assay; type: functional; parameters: scale not given: direction of the effect not stated beside the values; settings: 30 µM

Row | SMILES | Percent Effect [1] | Percent Effect [2]
1 | COCCN1CCCC1c1nccnc1Nc1nc(C)cs1 (stereo not given) | -3.52% | 0.955%
2 | c1ccc(Cn2cncn2)c(CNCC2CNc3ccnn3C2)c1 (stereo not given) | 0.425% | -35.2%
3 | CC(=O)Nc1nc(CN2CCn3c(nnc3C3CC3)C2)cs1 | -7.9% | -26.2%
4 | Cc1nccnc1CN1CCC2(CCCN(C3CCOCC3)C2=O)C1 (stereo not given) | 2.6% | -28.8%
5 | NC(=O)NCC(=O)N1C[C@H]2CC[C@@H]1CN(C1Cc3ccccc3C1)C2 | 6.33% | -7%
6 | Cn1cc(-c2cnc(N3CCOCC3)nc2)cc1C(=O)NCCO | 8.57% | -9.13%
7 | COCCNC(=O)c1ccc(C)c(-n2cccc2)c1 | -0.779% | -6.48%
8 | NC(=O)NC(=O)CCN1CCCN(c2nccs2)CC1 | 1.54% | -33.2%
9 | CS(=O)(=O)N1CCC(O)(Cn2c(C3CC3)nc3ccccc3c2=O)CC1 | 1.5% | 11.1%
10 | CSc1cc2c(cc1NC(=O)NCC(C)(C)C(N)=O)OCCO2 | 0.408% | -1.68%
11 | O=C(NCc1cccnc1)C1=NOC2(CCN(S(=O)(=O)C3CC3)C2)C1 (stereo not given) | -3.41% | -21.8%
12 | CCC(C)CNc1ccc2oc(COC)nc2c1 (stereo not given) | 65.3% | -59.7%
13 | CC(C)c1nnc2ccc(N3CCC(C(=O)Nc4nccs4)CC3)nn12 | -2.93% | -32.8%
14 | COc1ccc(CNCc2ccnc(N3CCCCC3)c2)cc1OC | -2.15% | -57.5%
15 | O=C(CCc1cscn1)NS(=O)(=O)c1ccc2c(c1)CCC2 | -2.03% | -1.33%
16 | c1cncc(-c2ccc3c(c2)C2(CC3)CCN(c3nncs3)CC2)c1 | 1.44% | -7.47%
17 | Cc1ccoc1C(=O)N1C[C@H]2CCC[C@@]2(COCc2ccncc2)C1 | 6.22% | -14.5%
18 | CC(=O)N1C[C@H](NC(=O)c2cscn2)[C@@H]2OCCC[C@@H]21 | -2.64% | 6.1%
19 | CN1CC[C@H](c2ccccc2)[C@@H]2[C@H]1CCCCN2C(=O)c1cnccn1 | -3.68% | 3.52%
20 | CC(C)c1nnc(NC(=O)NCc2ccnc(N(C)C)c2)s1 | -3.25% | -21.8%
21 | COc1ncccc1NC(=O)C1CC(=O)N(Cc2ccccn2)C1 (stereo not given) | 1.2% | -0.103%
22 | Cc1cc2nc(SCC(=O)N3CCCC3)n(C(C)C)c(=O)c2[nH]1 | 0.509% | -18%
23 | CCNC(=O)[C@@H]1C[C@H](NC(=O)c2cncnc2C)CN1CCCSC | -2.78% | -8.54%
24 | O=C(CC1CCCC1)NCCn1ccc(-c2ccncc2)n1 | 7.45% | 3.58%
25 | CN(C)C(=O)NC[C@H]1OC[C@@H]2CCN(Cc3ccoc3)C[C@@H]21 | 1.28% | -22.6%

Row | SMILES | Percent Effect [1] | Percent Effect [2]
26 | COCCNC(=O)NCc1ccc(OC(C)C)c(F)c1 | -1.07% | 29.6%
27 | COc1cccc2c1OCC(NC(=O)NC1CCN(C3CC3)CC1)C2 (stereo not given) | -3.21% | 3.63%
28 | CC(C)n1ccnc1C1CCN(C(=O)c2ccccc2)CC1 | -4.71% | 12.4%
29 | O=C(Cc1ccc2c(c1)CCO2)N1CCN(c2cnccn2)CC1 | -4.06% | -23.3%
30 | Cc1noc(CN(Cc2ccc3c(c2)OCO3)Cc2ccc(C)o2)n1 | 13.9% | 29%
31 | Cc1nc(CNCc2c(C)nn(C)c2N2CCOCC2)cs1 | -5.61% | 23.3%
32 | CNc1cc(C)nc(C2CN(Cc3cc[nH]n3)CCO2)c1 (stereo not given) | -0.432% | 13.3%
33 | CCn1c(CN2CCCC2)nnc1C1CCN(Cc2ccc(C)o2)CC1 | -0.695% | 1.78%
34 | NC(=O)C1(Cc2ccccc2-c2ccccc2)CCCN(CC2CC2)C1 (stereo not given) | 2.13% | -5.72%
35 | CCNC(=O)CN1CCCN(C(=O)C2CCCc3[nH]ncc32)CC1 (stereo not given) | -3.09% | -2%
36 | Cc1ccc(F)c(C(=O)N2CCN(S(C)(=O)=O)[C@@H](C)C2)c1 | -2.79% | -20.5%
37 | COc1ccccc1CCN(C)C(=O)NC(C)c1nncn1C (stereo not given) | -4.13% | 1.17%
38 | COc1ccc(CN(C)[C@@H]2CN(C(=O)c3cccs3)C[C@H]2O)cc1 | -4.54% | 12%
39 | CCCc1nc(CN2CCCC2Cn2cncn2)cs1 (stereo not given) | -4.65% | -7.55%
40 | Cc1ccc(CNC2CCCc3c2cnn3C)s1 (stereo not given) | -2.88% | 1.56%
41 | CC(C)C(=O)N1CCN(C(=O)c2cscn2)[C@H]2CS(=O)(=O)C[C@H]21 | -8.33% | -5.71%
42 | CC(C)(C#N)C(=O)N1CCCC(c2cc(C(F)(F)F)[nH]n2)C1 (stereo not given) | -1.34% | -11.7%
43 | Cc1ccc(CN2CCOC3(COCCN(CCN(C)C)C3)C2)o1 (stereo not given) | 5.87% | -4.4%
44 | CN(C)c1cc(C(=O)N2CCN(S(C)(=O)=O)CC2)ccn1 | -0.122% | -36.9%
45 | COc1ccccc1OCc1cc(C(=O)N2CC=CC2C(C)C)n[nH]1 (stereo not given) | -0.752% | 15.8%
46 | O=C(CC1CN(Cc2ccccc2)CCO1)NC1CCCC1 (stereo not given) | -3.53% | 1.42%
47 | Cc1ccc2oc(C(=O)N3CCCC(c4noc(C)n4)C3)cc2n1 (stereo not given) | -6.59% | -27.4%
48 | Cn1ccc(C(=O)N2CCN(CCc3ccccc3)CC2)cc1=O | -1.76% | -19.1%
49 | CCOc1ccc(-n2nnc(C(=O)O)c2-c2ccncc2)cc1 | 3.77% | -21.9%
50 | Cc1cc(C)n(CC2CCCN2Cc2c(C)noc2C)n1 (stereo not given) | -2.12% | -12.7%

Row | SMILES | Percent Effect [1] | Percent Effect [2]
51 | O=C(C1CCC1)N1CCN(c2snc3ccccc23)CC1 | 2.29% | 10.4%
52 | CC(C)CCN1CCC2(CC1)CN(C(=O)c1cnccn1)CCO2 | -0.349% | -0.912%
53 | CCNc1cc2c(nn1)CCN(C(=O)c1ccc3cc[nH]c3c1)C2 | 2.23% | -3.04%
54 | COC(=O)c1ccc(N2CCN(CCN3CCOCC3)C(C)C2)cc1 (stereo not given) | -8.26% | 32.4%
55 | CC(C)c1nc(CN(C)C2CCN(CC(F)(F)F)C2)no1 (stereo not given) | 8.54% | -4.21%
56 | CC(C)NC(=O)Nc1ccc(CS(=O)(=O)C(C)(C)C)cc1 | 0.689% | 0.4%
57 | CS(=O)(=O)NCCCNC(=O)c1cccnc1O | 5.28% | -16.3%
58 | c1csc(-c2nc(CN3CCOC(Cn4cncn4)C3)co2)c1 (stereo not given) | 21.8% | 19.9%
59 | Cn1c(CC2CCS(=O)(=O)C2)nnc1SCCOc1ccccc1F (stereo not given) | 2.75% | -10.2%
60 | CCn1cc(CN2CCCN(C(=O)c3sccc3C#N)CC2)cn1 | 0.257% | -4.04%
61 | Cn1ncc2c1CN(Cc1cccnc1)CC2COCC1CC1 (stereo not given) | 2.03% | -44.8%
62 | COc1cccc(C(=O)N2CCCC(c3cc(C)[nH]n3)C2)c1OC (stereo not given) | -1.08% | 27%
63 | Cc1cnn(CCNCc2nc(COc3ccc(F)cc3)no2)c1 | -1.72% | 16.3%
64 | CN(C)CC(=O)N1C[C@@H]2CC[C@H](Oc3ccccc3Cl)[C@@H]2C1 | 1.77% | 12.4%
65 | Cc1nc(N2CCCC2)nc2c1CN(C(=O)N1CCOCC1)CC2 | 0.478% | -3.98%
66 | CC(Cn1cccn1)NC(=O)Nc1ccc(N(C)C)nc1 (stereo not given) | 1.98% | -47.5%
67 | CC(C)C(C(=O)N1CCCN(Cc2cnn(C)c2)CC1)n1cncn1 (stereo not given) | -1.93% | -40.5%
68 | Cc1cn(CC(=O)NC2CCN(S(C)(=O)=O)CC2)c2ccccc12 | 2.86% | -10.4%
69 | O=C(c1ccccn1)N1CCCC(c2nccn2CC2CCC2)C1 (stereo not given) | 4.83% | -29.9%
70 | c1ccc(-c2cnc(CN3CCCC3Cn3cncn3)o2)cc1 (stereo not given) | -6.65% | 8.27%
71 | COc1ccccc1[C@@H]1CN(Cc2cc(C(C)(C)C)[nH]n2)C[C@H]1C(=O)O | 1.28% | -6.54%
72 | Cc1ccc(NC2CCN(C(=O)Cc3ccc(C#N)cc3)CC2)nn1 | 4.2% | -11.6%
73 | Cn1cc(C(=O)NC2CCN(C(=O)NCCSC(F)(F)F)CC2)cn1 | 0.597% | -30.6%
74 | CCn1ncc2c1CCCC2NCc1ccc(OC)c(C)c1 (stereo not given) | -4.46% | -11.4%
75 | O=C(N1CCOCC1)[C@@]12CCO[C@@H]1CCN(CCN1CCCCC1)C2 | 3.6% | -37.5%

Row | SMILES | Percent Effect [1] | Percent Effect [2]
76 | CSCCCN1CCCC1c1noc(C)n1 (stereo not given) | 1.68% | 11.3%
77 | CC(C)C(=O)NCc1cccc(N2CCCCC2=O)c1 | -1.01% | 6.13%
78 | O=C(Cc1ccc2c(c1)OCCO2)N1CCCC(n2ccnc2)C1 (stereo not given) | -4.41% | -18.9%
79 | CCNc1cc2c(nn1)CCN(C(=O)c1ccc(NC3CC3)nc1)C2 | -0.723% | 2.8%
80 | CN1CCN(CC2CC2)C(=O)c2cnc(N3CCCC3)nc21 | -0.103% | -25.1%
81 | Cc1ccc(NC2CCN(C(=O)c3n[nH]c4ccccc34)CC2)nn1 | 0.985% | -18.6%
82 | CSc1sc(NC(=O)Cc2c(C)nc(C)[nH]c2=O)nc1C | -2.08% | -7.28%
83 | COCC(NC(=O)c1cnn(C)c1)c1cccc(C(F)(F)F)c1 (stereo not given) | -1.9% | -12.8%
84 | CN(Cc1cccc(F)c1)C(=O)CN1CCOC(Cn2cccn2)C1 (stereo not given) | -0.139% | 0.15%
85 | c1cc(CN2Cc3nnn(CC4CC4)c3C(COCC3CC3)C2)co1 (stereo not given) | -1.45% | -2.53%
86 | COCC1CN(C(=O)CNC(C)=O)Cc2ncnn2C1 (stereo not given) | 0.773% | -26.6%
87 | Cc1cc(CN(C)C2CCCN(Cc3noc(C4CC4)n3)C2)no1 (stereo not given) | 1.66% | 28%
88 | O=C(Cn1cccn1)NCC1(c2ccccc2)CC1 | -2.68% | 16.1%
89 | Cc1nc(CN2C(=O)CC[C@H]3[C@@H]2CCN3C(=O)c2ccsc2)cs1 | -4.11% | -2.73%
90 | O=C1N(CCCc2ccccc2)CCCC1(O)CNCc1ccccc1 (stereo not given) | 4.53% | -10.3%
91 | O=C(NCc1ccccn1)[C@@H]1COC[C@H]2CN(C3CCOCC3)C[C@H]21 | 7.53% | -6.42%
92 | C1CC(NCc2nc(C3CC3)no2)CN(Cc2noc(C3CC3)n2)C1 (stereo not given) | -2.94% | 13.3%
93 | CN(Cc1nc(-c2ccco2)no1)C1CCCN(c2cccnn2)C1 (stereo not given) | -3.2% | -26.8%
94 | O=C(CCc1cc2n(n1)CCCN(C(=O)c1ccccn1)C2)NC1CC1 | -1.14% | 9.76%
95 | Cn1cc(NC(=O)N2CCC(NS(C)(=O)=O)CC2)ccc1=O | 57.4% | -31.1%
96 | CCOC(=O)CNC(=O)c1cccnc1Oc1ccc(Cl)cc1 | -1.89% | 6.74%
97 | COc1cccc(CCC2CCCN(C(=O)c3n[nH]c4c3CCC4)C2)c1 (stereo not given) | 2.06% | -1.83%
98 | c1csc(CN2CCO[C@H]3[C@H](OCCN4CCCC4)CC[C@@H]32)n1 | 2.94% | -36.8%
99 | Cc1nc(CN2CCc3cncnc3C2)oc1C | -1.67% | -14.4%
100 | CO[C@@H]1CC[C@H]2[C@H]1OCCN2C(=O)c1ccc(C)o1 | 2.26% | -16.7%
